KB-V1 cytotox = kills drug-selected multidrug resistant KB-V1 cells; Potency, µM (doses to about 46.1 µM), most hits filed as cytotoxic; KB-V1 MDR cells viability, CellTiter-Glo, 72 h; 400,000 tested, 3.4% active; note: nearly all actives have a fitted effect of over 60% in size
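Drug-selected KB-V1 cells, grown in DMEM lacking phenol red with 10% FBS, receive compound titrations; after three days at 37 degrees C, surviving cell ATP is quantified by CellTiter-Glo luminescence and responses normalized and curve-fitted.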
ELG1 repair inh = blocks ELG1-dependent DNA repair in HEK293T cells. HEK293T ELG1-luciferase reporter, luminescence, 16 h; DNA damage induced by 5-fluorouridine. Potency, µM (titrated, usually from 46.1 µM), actives largely listed as inhibitors. 330,000 tested, 2.3% active. AID 504467; note: nearly all actives have a fitted effect of over 55% in size
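HEK293T cells expressing luciferase-tagged ELG1 (2,000/well) received 5-Fluorouridine plus compound or DMSO for 16 hr at 37 °C. Luciferase was read by ONE-Glo luminescence after 30 min at room temperature.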
KB-3-1 tox = KB-3-1 parental cell cytotoxicity. KB-3-1 viability, CellTiter-Glo ATP luminescence, 72 h. Potency, µM (highest dose often 46.1 µM), most hits filed as cytotoxic. 400,000 tested, 1.4% active. AID 1347075; note: nearly all actives have a fitted effect of over 60% in size
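Luminescent ATP read-out (CellTiter-Glo) measures survival of drug-naive KB-3-1 cells after 72 h compound exposure at 37 °C. Titration series was screened from lowest to highest concentration, with DMSO vehicle plates as background controls.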
SW480 rereplic = DNA re-replication induction in SW480 cells; AID 624297; SW480 DNA re-replication, Hoechst DNA content imaging, 48 h; 340,000 tested, 1.8% active; Potency, µM (series often up to 46.1 µM), usual class: activators; note: nearly all actives have a fitted effect of over 55% in size
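Hoechst fluorescence of nuclei (405 nm excitation, 500-530 nm emission) measured by plate-scanning imager after 48 hr compound exposure at 37 C; re-replication scored as increased number of nuclei with elevated intensity.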
MCF10A rereplic = DNA re-replication induction in MCF 10a cells. 350,000 tested, 2.9% active. AID 624296. Potency, µM (doses to about 46.1 µM), hits mostly activators. MCF 10A DNA re-replication, Hoechst nuclear intensity, 48 h; note: nearly all actives have a fitted effect of over 50% in size
Hits are given with their value; . = inactive; ? = inconclusive; / = no result shown; ! = a repeat was not active. In the library only some 8.2% were active in any assay of this set; here they are far more common. Calls come from the whole dose curve; as a rule, active = well fitted curve in the direction sought with a large enough effect; inconclusive = small, poorly fitted or top-dose-only effect, or another doubt; inactive = no such curve, though single readings can be large; an effect the other way counts as inactive or inconclusive.

SMILES	KB-V1 cytotox	ELG1 repair inh	KB-3-1 tox	SW480 rereplic	MCF10A rereplic
CSCC[C@H](NC(=O)c1cccc([N+](=O)[O-])c1C)c1nc2ccccc2[nH]1	16µM	.	.	.	.
COc1ccc(C2(O)CCN(CC(=O)Nc3nc(-c4ccccc4)cs3)CC2)cc1	?	23µM	?	.	.
CCc1ccc(NC(=S)N2CCC(NC(=O)c3ccccc3)CC2)cc1	.	.	.	.	18.4µM
Cc1oc(-c2ccccc2)nc1CNS(=O)(=O)c1ccc(Cl)cc1	.	/	.	/	/
CCCc1cc(=O)oc2cc3oc(C)c(C)c3cc12	15µM	.	.	.	.
Cc1nnnn1/C(=C\c1ccccc1)C(=O)OCC(=O)NC1CCCCC1	.	?	.	23µM	?
O=C1CC(c2nnc(Cc3ccc(F)cc3)o2)CN1c1ccccc1 (centres undefined)	.	/	.	/	/
C/C(=N\N1CCN(C2c3ccccc3-c3ccccc32)CC1)c1ccncc1	18µM	.	?	.	.
Cc1ccc(CCNC(=O)C2CCCN(S(C)(=O)=O)C2)cc1 (centres undefined)	.	.	.	.	.
COc1ccc(C(=O)O/N=C(\N)Cc2ccc(Cl)c(Cl)c2)cc1OC	?	18µM	?	/	?
Cc1ccc2cccc(N=Cc3c(C)[nH]n(-c4ccccc4)c3=O)c2n1	13µM	.	.	7.31µM	.
CC1(C)C2CCC1(C)C(SC(=N)N)C2 (centres undefined)	18µM	/	.	?	.
COc1cccc2c(=O)c3c(cnn3C)n(C)c12	21µM	.	.	.	?
Cc1ccsc1C(=O)OCC(=O)Nc1sccc1C(N)=O	18µM	?	.	.	.
CC1=Nc2cc(C(=O)N3CCCC3)ccc2Sc2c(C)ccc(C)c21	.	?	?	.	.
COC(=O)c1sc2cccc(F)c2c1S(=O)(=O)NCc1ccccc1Cl	.	/	.	/	/
CCN(CC)C(=O)c1sc2c(c1C)c(=O)n(-c1ccc(Cl)c(Cl)c1)c(=O)n2Cc1cc(=O)n2c(C)cccc2n1	.	/	.	/	/
CCCCN(C(=O)c1c(-c2ccccc2)noc1C)c1c(N)n(CCC)c(=O)[nH]c1=O	.	.	.	.	.
CC(C)NC(=O)Nc1ccc2c(c1)C(=O)N([C@@H](C)CO)C[C@H](C)[C@H](CN(C)S(=O)(=O)c1ccccc1)OCCCC[C@H](C)O2	.	/	.	/	/
COc1ccccc1-c1cc(C(F)(F)F)nc(S(C)(=O)=O)n1	?	?	?	?	4.11µM
Oc1cccc(C2c3[nH]c4ccccc4c3CCN2Cc2ccc3c(c2)CCO3)c1 (centres undefined)	18.4µM	?	20.6µM	?	16.4µM
O=C(N/N=C\C=C\c1ccco1)c1cc(-c2ccc3ccccc3c2)n[nH]1	.	?	.	.	7.31µM
C/C(=N\NC(=O)c1ccc(Cl)cc1)c1cccs1	.	?	.	.	.
CC(C)(C)C1CCC(C(=O)Nc2ccc(N3CCOCC3)cc2N2CCOCC2)CC1 (centres undefined)	.	15µM	.	.	.
Cc1ccc(S(=O)(=O)N2C[C@H]3n4c(=O)ccc(=O)n4C[C@H](OC(=O)NCc4ccccc4F)[C@@]3(O)C2)cc1	.	/	?	/	/
SMILES	KB-V1 cytotox	ELG1 repair inh	KB-3-1 tox	SW480 rereplic	MCF10A rereplic
COC(=O)c1ccc2nc(-c3cccc(Br)c3)c(CC3CCCCC3)n2c1	13µM	/	?	/	/
CC[C@]12c3[nH]c4ccc(OC)cc4c3CCN1C(=O)C(CC(=O)NCC13CC4CC(CC(C4)C1)C3)C[C@@H]2C(=O)N1CCN(C(=O)c2ccco2)CC1 (some centres undefined)	.	.	.	?	?
CC(C)(C)c1ccc(C(=O)Nc2ccc(S(=O)(=O)Nc3cnc4ccccc4n3)cc2)cc1	.	.	.	.	?
O=C(NCc1ccc(F)cc1)c1cc2n(n1)CCCN(Cc1ccc(F)cc1)C2=O	.	/	.	/	/
O=C1OCCN1C(=O)[C@H]1[C@H](c2ccc([N+](=O)[O-])cc2)C(c2cccc(Cl)c2)=NN1c1ccc(Br)cc1	.	.	.	.	.
CCOC(=O)N1CCN(C(=O)C[C@@H]2C[C@@]3(C(=O)OCC)CCCC=C3N(Cc3ccc4c(c3)OCO4)C2=O)CC1	.	/	.	/	/
Cc1cc(C)c(OCCCCNCc2ccccc2)c(Cl)c1	8.2µM	.	?	?	23.1µM
C=CCn1c(N)c(C(=O)OC(C)(C)C)c2nc3ccccc3nc21	.	?	.	?	?
O=c1nc(/C=C/c2cc([N+](=O)[O-])ccc2Cl)cc(C(F)(F)F)[nH]1	?	?	.	.	3.3µM
CC(C)(CNC(=O)/C=C/c1ccc(F)cc1)CNC(=O)/C=C/c1ccc(F)cc1	?	23.1µM	.	.	.
CN1C2=NCCN2C(=O)c2cc(Cl)ccc21	.	.	.	?	.

Compound activity (PubChem)
